HCMV inh = blocks human cytomegalovirus replication. HFF cells, HCMV-luciferase reporter, 72 h; stronger effect = lower value. activity change, negative = inhibition, % at 57.5 µM. 410,000 tested, 4.5% active. AID 1259415; in the data active = activity change below about -60%; inconclusive = no clear call, values can overlap the other calls; inactive = above about -39%; also: % is scaled to controls: 0 for no effect and ±100 for the full control effect
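HFF cells seeded 16 h at 37C, treated with compounds, infected with luciferase-reporter HCMV at MOI 1 PFU/cell; luciferase read at 72 h post infection, normalized to buffer-only and Salinomycin controls.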
Lassa entry inh = Lassa virus entry inhibition; Lassa virus pseudotype entry inhibition, cell reporter; Potency, µM (highest dose often 37.9 µM), without a hit: at the highest dose activity change, negative = inhibition, actives largely listed as inhibitors; 300,000 tested, 1.2% active; calls by dose curve; tested in HEK293 cells; also: potency is read from the fitted curve at half-maximal effect; % is scaled to controls: 0 for no effect and ±100 for the full control effect; nearly all actives have a fitted effect of over 50% in size
MARV entry inh = inhibitors of Marburg virus binding or cell entry; Marburg virus pseudotyped entry inhibition, cell reporter; Potency, µM (doses to about 37.8 µM), inactives show top-dose activity change, negative = inhibition, actives largely listed as inhibitors; 300,000 tested, 1.8% active; calls by dose curve; tested in HEK293 cells; also: potency is read from the fitted curve at half-maximal effect; % is scaled to controls: 0 for no effect and ±100 for the full control effect
SARS PLpro yeast = inhibitors of SARS-CoV papain-like protease in yeast; S. cerevisiae expressing SARS-CoV PLpro, growth rescue; Potency, µM (top dose mostly 32.9 µM), inactives show top-dose activity, positive = growth rescue, most hits filed as activators; 330,000 tested, 0.19% active; calls by dose curve; also: potency is read from the fitted curve at half-maximal effect; 0% is about no effect; nearly all actives have a fitted effect of over 55% in size
HCV inhibitor = HCV inhibition | Huh7.5.1 HCVcc-Cre infection, luciferase reporter, 44 h | Potency, µM (doses to about 41.8 µM), for the others: top-dose activity change, negative = inhibition, most hits filed as inhibitors | 340,000 tested, 3.4% active; active = well fitted inhibition curve with a large enough effect; inconclusive = small, poorly fitted or top-dose-only effect, or another doubt; inactive = no such curve, though single readings can be large or run the other way; also: potency is read from the fitted curve at half-maximal effect; % is scaled to controls: 0 for no effect and ±100 for the full control effect
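Reporter virus HCVcc-Cre (~0.5 moi) infects cells exposed to compound; seeding density 1,000 cells/well with 4 h settling beforehand. Luminescence, 15 sec read, taken 44 h post-infection following a 15 min RT substrate incubation.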
FMDV inh = foot and mouth disease virus antiviral activity | FMDV antiviral cell-based qHTS | Potency, µM (doses to about 57.9 µM), for the others: at the highest dose activity change, negative = inhibition, most hits filed as inhibitors | 410,000 tested, 1.2% active | AID 1159524; calls by dose curve; tested in HEK293T cells; also: read-out not given here; potency is read from the fitted curve at half-maximal effect; % is scaled to controls: 0 for no effect and ±100 for the full control effect; nearly all actives have a fitted effect of over 45% in size
The depositor's hits bear a star; ? = inconclusive; / = not tested or not shown; [ ] = dose if it differs, or a comment. An excerpt weighted towards active compounds, which were near 8% of everything screened.

SMILES	HCMV inh	Lassa entry inh	MARV entry inh	SARS PLpro yeast	HCV inhibitor	FMDV inh
CC(CCc1ccccc1)NC(=O)C(Cc1ccccc1)NS(=O)(=O)c1cccs1 (stereo not given)	?	2%	?	8%	-26%	/
C=CCOc1ccc(/C=C2\SC(=Nc3cccnc3)NC2=O)cc1	20	3.5µM*	?	0%	-3%	22%
CCOc1ccc2c(c1)c(=O)c(S(=O)(=O)c1ccc(Cl)cc1)cn2Cc1ccccc1C	-5	?	?	/	/	-8%
COc1cccc(N2CCN(C(=O)c3[nH]c(C)c(C(C)=O)c3C)CC2)c1	62	0%	?	4%	?	-26%
CCOC(=O)N1CCN(C(=O)c2ccc3c(c2)ncn3C2CCCC2)CC1	-62*	5%	0%	-3%	22%	/
COc1ccc(C(=O)NCc2ccc3c(c2)CCN3C(=O)c2ccc(Cl)cc2)c(OC)c1	31	9%[46.1 µM]	/	/	/	0%
CCN1CCN(CCNC(=O)c2ccc3c(c2)N(Cc2cccc(Cl)c2)C(=O)c2ccccc2S3=O)CC1 (stereo not given)	-73*	?	?	2%	?	27%
C=CC[C@@H](CC(=O)N(CCO)Cc1ccccc1)C(=O)N[C@H](COC(=O)[C@@H](CC=C)CC(=O)OC(C)(C)C)Cc1c[nH]c2ccccc12	32	/	/	-5%	11µM*	?
CCOc1ccc(NC(=O)c2cc3cc4ccc(C)cc4nc3o2)cc1	-19	0%[46.1 µM]	9%[46.1 µM]	2%	/	-13%
CCCn1nc(C(=O)N2CCN(S(=O)(=O)c3ccc(C)c(C)c3)CC2)c2ccccc2c1=O	-11	/	/	-2%	14µM*	?
CN(C)c1ccc(C2NC(=O)c3ccccc3N2)cc1 (stereo not given)	12	?	10µM*	-1%	?	21%
Cc1cccc(C(=O)N2CCC(=O)N([C@H](COCc3cccc(Cl)c3)Cc3ccccc3)CC2)c1	-8	/	/	/	/	-20%
CCN(C(=O)c1ccco1)c1nc(-c2ccc(OC)cc2)cs1	92	/	/	-6%	22µM*	58%
CCn1cc([N+](=O)[O-])c(C(=O)N2N=C(c3ccc4ccccc4c3)CC2c2ccccc2O)n1 (stereo not given)	82	5%	?	3%	10µM*	-13%
CCc1c(C)nc2ccc(Br)cc2c1SCCC#N	-83*	?	?	-17%	?	?
O=C(CN1Cc2ccccc2OC(c2ccccc2F)C1)NC(c1ccccn1)C(F)(F)F (stereo not given)	/	/	/	/	/	-18%
CCN(CC)S(=O)(=O)c1ccc(N2CCCCC2)c(C(=O)Nc2ccccc2N2CCOCC2)c1	?	10µM*	5.6µM*	?	5.6µM*	-8%
O=C(CCl)Nc1c[nH]c(=O)[nH]c1=O	-64*	?	?	-2%	?	?
Cc1cc(C)c(-c2csc(Cc3nc(-c4cc5ccccc5oc4=O)cs3)n2)cc1C	-65*	-12%	?	18%	?	?
Cc1ccc(NC(=O)C2CCN(S(=O)(=O)c3c(C)noc3/C=C/c3ccco3)CC2)cc1C	?	0%[46.1 µM]	7%[46.1 µM]	/	/	?
CSCCC(NC(=O)c1ccccc1)C(=O)NCCc1ccccc1 (stereo not given)	-1	-9%[46.1 µM]	?	1%	17%	22%
CCOC(=O)c1ccc(N2CCCCC2)c(NS(=O)(=O)c2cccc(C(F)(F)F)c2)c1	-65*	/	/	-3%	-20%	0%
CC(=O)c1ccc(F)c(-c2cc(C)cc3c2OC(CNC(=O)C[C@@H]2C[C@@H](C)NC(=S)N2)C3)c1 (stereo not given in full)	/	/	/	/	/	-9%
COc1ccc(NC(=O)Cn2ccn(-c3ccc(C)c(C)c3)c(=O)c2=O)cc1Cl	?	-4%[46.1 µM]	/	/	/	8%
COc1ccc(/C=N/NC(=O)c2ccc(-c3ccccc3)cc2)cc1O	-60*	?	10%	-3%	?	?
CN(C)S(=O)(=O)c1cccc(NC(=S)Nc2cccc3cnccc23)c1	-72*	?	?	-1%	-26%	?
Cc1ncc2c(c1CNC(=O)c1ccc3c(c1)OCO3)CCN(C(=O)C1Cc3ccccc3O1)C2 (stereo not given)	/	/	/	/	/	-7%
CCn1cc(C(=O)N2CCN(c3ccccc3OC)CC2)c(=O)c2cc(S(=O)(=O)N3CCC(C)CC3)ccc21	-1	7%[46.1 µM]	11%[46.1 µM]	/	/	5%
C=CCC[C@@H](Cc1ccc(F)cc1)C(=O)OC[C@H](Cc1c[nH]c2ccccc12)NC(=O)[C@@H](CC=C)CC(=O)N[C@H](CO)Cc1ccccc1	4	/	/	3%	3%	0%

Compound activity: PubChem, National Center for Advancing Translational Sciences (NCATS)
